Assay outcomes: PubChem BioAssay, several laboratories
RecA splice inh: Mtb RecA intein splicing inhibition; AID 2221; cell-free RecA intein splicing, fluorescence; inhibition, % (test concentration not listed); hit rate 0.75% among 290,000; in the data active means inhibition above about 30%;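 further: 0% = vehicle wells and 100% = reference inhibitor control wells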
Target sequence (P9WHJ3 whole entry, looked up, canonical isoform): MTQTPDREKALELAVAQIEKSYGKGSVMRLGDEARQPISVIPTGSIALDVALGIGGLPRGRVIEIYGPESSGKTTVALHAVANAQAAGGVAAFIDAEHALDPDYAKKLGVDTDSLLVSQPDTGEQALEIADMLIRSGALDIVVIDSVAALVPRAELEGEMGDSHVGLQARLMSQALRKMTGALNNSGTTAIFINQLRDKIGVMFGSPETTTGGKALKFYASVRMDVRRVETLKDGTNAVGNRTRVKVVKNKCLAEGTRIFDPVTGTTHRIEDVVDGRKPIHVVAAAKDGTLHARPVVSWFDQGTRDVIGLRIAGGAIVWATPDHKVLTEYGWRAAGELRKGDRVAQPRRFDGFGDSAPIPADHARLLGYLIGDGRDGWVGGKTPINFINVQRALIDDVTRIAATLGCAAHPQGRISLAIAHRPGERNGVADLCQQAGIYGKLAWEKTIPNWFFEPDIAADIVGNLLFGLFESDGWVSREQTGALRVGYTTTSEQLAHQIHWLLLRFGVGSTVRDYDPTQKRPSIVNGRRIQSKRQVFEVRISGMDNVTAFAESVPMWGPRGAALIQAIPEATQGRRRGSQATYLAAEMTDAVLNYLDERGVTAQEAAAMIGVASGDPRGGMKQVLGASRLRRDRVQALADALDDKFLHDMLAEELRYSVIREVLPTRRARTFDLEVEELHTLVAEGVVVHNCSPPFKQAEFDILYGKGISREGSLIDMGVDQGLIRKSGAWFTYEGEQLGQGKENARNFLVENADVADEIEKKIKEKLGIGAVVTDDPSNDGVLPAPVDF
SSB-PriA inh: K. pneumoniae PriA-SSBct interaction inhibition | AlphaScreen SSBct-PriA binding, biotinylated peptide | inhibition, % at 33 µM | hit rate 0.6% among 430,000; in the data active means inhibition mostly above about 37%, no sharp cut-off; inactive means mostly below about 20%;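 further: plate controls were negative control peptide for no effect and reference peptide for full effect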
CCHF vOTU inh-1: blocks the CCHF virus ovarian tumor domain protease. CCHFV vOTU protease, Pep-AMC fluorescence. inhibition, % at 11.5 µM. hit rate 0.55% among 370,000. AID 651958; further: 0% = vehicle wells with enzyme and 100% = no enzyme wells
VHR inh abs: inhibitors of human VHR1 phosphatase (DUSP3) | P51452 | recombinant VHR phosphatase, pNPP absorbance | inhibition, % at 13.3 µM | hit rate 0.52% among 290,000 | AID 1654; in the data active means inhibition above about 50%
3CLpro inhibitor: SARS-CoV 3CLpro protease inhibition; P0C6X7; recombinant SARS-CoV 3CLpro, quenched FRET peptide cleavage; hit rate 0.14% among 290,000; AID 1706; inhibition, % at 6 µM; in the data active means inhibition above about 12%
CCHF vOTU inh-2: CCHFV vOTU protease inhibition, confirmation | inhibition, % at 11.5 µM | Recombinant CCHFV vOTU, Pep-AMC fluorescence | shares compounds with CCHF vOTU inh-1 | hit rate 17% among 1,900
* marks the source's active call; other numbers are inactive results; nt = not tested or not shown; ! = a repeat was not active. Shown are actives, neighbours in structure and some others; about 1.7% of the full set was active somewhere. Unless noted, no stated cut-off is given here; in the data, active means inhibition above about 30%; inactive means the rest.

SMILES	RecA splice inh	SSB-PriA inh	CCHF vOTU inh-1	VHR inh abs	3CLpro inhibitor	CCHF vOTU inh-2
COc1ccccc1/C=C1\SC(=S)N(CCC(=O)Nc2ccc(C(=O)O)c(O)c2)C1=O	29.5	19.0	34.5*	26.8	3.3	16.0
COc1ccc(/C=C(/NC(=O)c2ccccc2)C(=O)NCCCn2ccnc2)cc1OC	-0.4	-9.5	11.4	16.5	-3.4	nt
CC(Nc1cccc2ccccc12)C(=O)N/N=C/c1ccc([N+](=O)[O-])cc1 (stereo not drawn)	4.0	nt	104.0*	41.8	2.8	-5.9
CCOc1ccccc1-c1noc(Cn2c(=O)n(CCCOC)c(=O)c3ccccc32)n1	nt	-4.0	nt	nt	nt	nt
O=C(O)c1[nH]c2ccccc2c1C(c1cc(Cl)cc([N+](=O)[O-])c1O)c1c(C(=O)O)[nH]c2ccccc12	14.6	3.0	45.9*	10.7	11.6	26.2
NC(=O)c1sc2nc3c(c(-c4ccco4)c2c1N)CCC3	6.7	1.2	49.0*	20.7	-16.3	13.5
CCn1c(C)cc(/C=C2/NC(=O)N(CC(=O)Nc3cccc(C)c3)C2=O)c1C	-6.8	12.4	31.0*	16.5	1.8	3.3
Oc1ccc(NCc2cccc(OCc3ccccc3)c2)cc1	16.6	17.0	72.8*	17.4	1.8	-15.2
O=C1CC2(CCN(C(=O)c3cnccn3)C2)Oc2ccccc21 (stereo not drawn)	nt	-11.0	nt	nt	nt	nt
C=CCN1C(=O)c2ccc(C(=O)OCC(=O)Nc3ccccc3OC)cc2C1=O	nt	4.9	31.6*	nt	nt	-22.9
COC(=O)Nc1ccc(S(=O)(=O)N2CCC(C(=O)N(C)C3CCCCC3)CC2)cc1	0.5	-10.7	30.6*	9.3	-4.9	-19.1
O=S(=O)(CCOc1ccccc1)NCCn1ccc(-c2ccsc2)n1	nt	-26.0	nt	nt	nt	nt
O=C(NCCn1ncccc1=O)c1ccc2c(c1)OCO2	nt	-5.0	nt	nt	nt	nt
COc1ccccc1N(/N=C1\Sc2ccccc2C1=O)C(C)=O	15.1	nt	31.6*	26.3	0.1	5.2
Cc1nn(C(=O)c2cc3ccccc3oc2=O)c(C)c1NC(=O)c1cc2ccccc2oc1=O	nt	-18.0	nt	nt	nt	nt
O=c1[nH]ncc(NN=Cc2cccs2)c1Cl	nt	-12.6	nt	nt	nt	nt
CNCCCOc1ccc(C)cc1Br	-0.3	-4.5	29.7*	39.2	3.3	-14.3
COc1ccc(OC)c(S(=O)(=O)NCCCn2ccnc2)c1	-1.4	2.6	3.6	0.3	-2.3	nt
CN(C)c1ccc(C=NNC(=O)CN(c2cccc(Cl)c2)S(C)(=O)=O)cc1Br	nt	-6.4	nt	nt	nt	nt
Cc1cccc(/C=N/NC(=O)C(C)Nc2cccc3ccccc23)n1 (stereo not drawn)	74.7*	nt	114.9*	30.3	-16.5	-19.4
CCc1ccc(CC2S/C(=C(\C#N)C(C)=O)NC2=O)cc1 (stereo not drawn)	4.2	-13.3	7.2	15.1	3.8	nt
Cc1ccc(S(=O)(=O)/N=C(/Nc2nc(C)cs2)c2ccccc2)cc1	nt	nt	37.9*	nt	nt	-8.7
OC(c1ccc(Cl)c(Cl)c1)c1ncc(-c2ccccc2C(F)(F)F)[nH]1 (stereo not drawn)	nt	nt	34.1*	nt	nt	-10.2
COc1ccccc1NC(=O)NC[C@](C)(O)c1ccc2c(c1)OCO2	nt	3.0	nt	nt	nt	nt
COc1ccc(O)c(CN2CCCC(N3CCN(c4ccccc4OC)CC3)C2)c1 (stereo not drawn)	-4.8	7.0	16.9	20.7	1.1	nt
SMILES	RecA splice inh	SSB-PriA inh	CCHF vOTU inh-1	VHR inh abs	3CLpro inhibitor	CCHF vOTU inh-2
CCCCc1c(-c2ccccc2F)ncn1CCc1ccccc1OC	nt	nt	36.5*	nt	nt	7.5
Cc1cc(C(=O)Nc2nc(-c3ccccn3)cs2)c(C)s1	nt	62.1	nt	nt	nt	nt
CCCCCCn1c(=O)n2n(c1=O)[C@@H]1CN(S(=O)(=O)c3ccc(C)cc3)C[C@]1(O)[C@@H](OC(=O)NCc1ccc(OC)c(OC)c1)C2	nt	nt	43.5*	nt	nt	-9.2
CC1(C)CC(=O)C(C(C#Cc2ccccc2)C2=C(O)CC(C)(C)CC2=O)=C(O)C1	1.2	-9.7	12.0	6.2	-5.3	nt
CN1C(=O)C(C)(C)COc2ccc(NC(=O)COc3ccc(Cl)cc3)cc21	nt	23.0	nt	nt	nt	nt
C/C(=N\NC(=O)c1ccccc1-n1cccc1)c1ccccn1	nt	nt	37.0*	nt	nt	-12.8
COc1ccc(OC)c(NC(=O)CSc2nc(O)cc(=O)n2CC(C)C)c1	nt	2.0	32.5*	nt	nt	-11.2
NC(=O)NC(CC(=O)NCCCc1ccccc1)c1ccccc1Cl (stereo not drawn)	-0.8	-5.1	-0.7	-10.8	-0.4	nt
CC(C)C[C@@H](CN1CCC[C@@H]1CN1C(=S)NC[C@@H]1Cc1ccccc1)N1C[C@H](Cc2ccc(O)cc2)N(CC2CCCCC2)C1=S	nt	nt	29.8*	nt	nt	-12.0
O=c1[nH]c(C2CCCN(S(=O)(=O)c3ccc(F)cc3)C2)nc2c1nnn2Cc1ccccc1 (stereo not drawn)	0.9	-7.3	-5.2	15.9	-3.5	nt
CCOC(=O)c1sc(NC(=O)c2ccc(Br)o2)cc1C	2.0	-2.2	30.6*	13.6	2.7	-3.9
CCOc1ccc(/C=C2\SC(=S)N(NS(=O)(=O)c3ccccc3)C2=O)cc1OC	3.7	1.8	40.8*	13.3	10.5	9.9
CCN(CC)c1ccc(CNc2nc3ccccc3n2CCN2CCCCC2)cc1	-1.3	37.0	29.6*	19.1	0.4	0.9
COc1cc(O)c(NC(C)=O)c2nonc12	5.1	-9.1	39.5*	-0.9	-3.4	-19.8
CC(CCc1ccccc1)NC(=O)c1ccc(NC(=O)c2ccccc2)cc1 (stereo not drawn)	1.5	-10.3	32.1*	4.6	-0.5	-7.7
Nc1ccccc1C(=O)N1CCc2ccccc21	2.4	-23.3	48.8*	13.4	4.5	-4.3
O=C(CCN1C(=O)S/C(=C\C=C\c2ccccc2)C1=O)Nc1ccc(O)cc1	5.7	-12.3	12.0	3.9	-5.0	nt
